# Among all 310,000 compounds or so, about 14,000 (4.5%) showed an effect of 50% or more. Effects have a minus sign here. The sample holds strong results, similar compounds and a random draw of the others, so the mix is not that of the screen.
# Target: human ether-à-go-go-related gene (hERG) potassium channel (human, UniProt Q12809)
# Assay: primary screen, population patch clamp on CHO cells stably expressing hERG; higher = less effect of the substance
# 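Further: peak tail current of the secondary pulse compared with the same well before compound.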
# human ether-à-go-go-related gene (hERG) potassium channel, sequence (Q12809 whole entry, looked up): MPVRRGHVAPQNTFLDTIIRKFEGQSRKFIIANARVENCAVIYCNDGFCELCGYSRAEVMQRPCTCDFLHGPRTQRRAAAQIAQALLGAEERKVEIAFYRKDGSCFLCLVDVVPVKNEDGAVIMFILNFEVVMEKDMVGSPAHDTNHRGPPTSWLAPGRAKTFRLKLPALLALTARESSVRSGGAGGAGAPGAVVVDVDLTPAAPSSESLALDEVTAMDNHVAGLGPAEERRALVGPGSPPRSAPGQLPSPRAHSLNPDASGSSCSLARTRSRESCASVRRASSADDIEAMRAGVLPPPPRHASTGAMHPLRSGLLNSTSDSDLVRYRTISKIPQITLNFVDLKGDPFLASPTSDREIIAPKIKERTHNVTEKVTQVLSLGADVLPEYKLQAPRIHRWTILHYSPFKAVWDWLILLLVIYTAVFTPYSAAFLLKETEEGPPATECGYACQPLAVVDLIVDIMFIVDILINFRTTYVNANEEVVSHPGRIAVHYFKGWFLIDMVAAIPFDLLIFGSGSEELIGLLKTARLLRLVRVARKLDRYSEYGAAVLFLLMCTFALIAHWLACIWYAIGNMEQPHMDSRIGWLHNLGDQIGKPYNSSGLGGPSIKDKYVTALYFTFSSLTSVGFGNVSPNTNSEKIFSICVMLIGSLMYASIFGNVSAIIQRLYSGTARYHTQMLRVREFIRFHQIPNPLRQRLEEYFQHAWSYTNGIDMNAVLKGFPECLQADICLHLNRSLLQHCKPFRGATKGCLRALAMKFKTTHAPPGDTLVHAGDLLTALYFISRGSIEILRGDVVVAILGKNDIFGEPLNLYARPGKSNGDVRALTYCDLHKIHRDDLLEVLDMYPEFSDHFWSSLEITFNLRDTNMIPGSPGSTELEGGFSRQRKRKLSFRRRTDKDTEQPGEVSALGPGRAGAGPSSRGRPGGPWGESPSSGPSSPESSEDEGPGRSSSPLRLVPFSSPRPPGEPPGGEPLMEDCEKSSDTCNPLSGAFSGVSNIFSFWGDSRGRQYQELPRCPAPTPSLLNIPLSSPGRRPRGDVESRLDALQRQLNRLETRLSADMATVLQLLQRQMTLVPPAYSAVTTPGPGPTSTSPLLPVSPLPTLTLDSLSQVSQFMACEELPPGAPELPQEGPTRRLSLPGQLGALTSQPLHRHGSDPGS
row,SMILES,"hERG current change (%, negative = inhibition) at 10uM [%]"
1,COc1ccccc1/C=C/CN1CCC(n2nccc2NC(=O)C2CC2)CC1,-59.1
2,O=C(c1ccc(CS(=O)Cc2ccc(Cl)cc2)o1)N1CCN(c2ccccc2F)CC1 (stereo not drawn),-55.8
3,CCC1=C(C)CN(C(=O)NCCc2ccc(S(=O)(=O)NC(=O)NC3CCC(C)CC3)cc2)C1=O (stereo not drawn),-13.5
4,O=C(NC1CCN(CCc2c[nH]c3ccccc23)CC1)c1ccccc1,-71.7
5,CCOC(=O)N1CCN(C(=O)C2CCN(S(=O)(=O)N3CCCC3)CC2)CC1,6.91
6,Cc1c(CN(C)C(=O)c2ccc(Br)o2)cnn1C,-7.89
7,CC(C)Cc1nc(N2CCN(C(=O)c3ccccc3)CC2)c(C#N)c2c1CCC2,-24.1
8,COc1ccc(C(=O)N/N=C/c2ccc(OC)c(CN3CCc4cc(OC)c(OC)cc4C3C)c2)cc1 (stereo not drawn),-76
9,CCn1c(-c2c(Cl)c(C)nn2C)n[nH]c1=S,10.9
10,COc1ccc(NC(=O)c2ccco2)cc1NC(=O)c1ccccc1F,25.6
11,COc1ccc(NS(=O)(=O)c2ccc(C(=O)N3CCN(Cc4ccccc4)CC3)cc2)cc1,-17.1
12,Cc1onc(-c2ccccc2Cl)c1C(=O)N1CCC(C)CC1,4
13,COc1ccc(N2CCN(C(CNC(=O)OCc3ccccc3)c3ccco3)CC2)cc1 (stereo not drawn),-27.4
14,COc1ccc(Br)cc1S(=O)(=O)N(CC(=O)N1CCN(C)CC1)c1ccccc1,-22.6
15,O=C(O)c1cc2n(n1)C(C(F)(F)F)CC(c1ccco1)N2 (stereo not drawn),22.2
16,Cc1ccc(Cn2ncc3c(N4CCN(c5ccc(C)cc5)CC4)ncnc32)cc1,8.18
17,CN(C)C=NC(=O)c1ccc(N2CCN(c3ncc(C(F)(F)F)cc3Cl)CC2)cc1,7.74
18,Cc1ccc(CN(C)CC(=O)NC(C)c2ccccc2)cc1 (stereo not drawn),-16
19,CC(=O)N1CCOc2cc(S(=O)(=O)NCc3ccc(F)cc3)c(C)cc21,-16.6
20,CCN(CC)c1ccc(NC(=O)c2cnc3ccccn3c2=O)c(C)c1,4.51
21,CCN(CC)CC#CCC(O)(c1ccccc1)c1ccc(Br)cc1.Cl (stereo not drawn),-50.1

row,SMILES,"hERG current change (%, negative = inhibition) at 10uM [%]"
1,CCN(C(=O)COC(=O)c1cc(-c2ccccc2)nc2c1c(C)nn2-c1ccccc1)C1CCS(=O)(=O)C1 (stereo not drawn),21.5
2,CSc1ccccc1C(=O)NC(C)c1ccc(-n2ccnc2)cc1 (stereo not drawn),-39.7
3,COc1ccc(CNCc2cn(-c3cccc(F)c3)nc2-c2ccc(C)o2)cc1,-55.5
4,OCC[C@@H]1C[C@H](O)[C@@H](O)[C@]2(CCCCO2)O1,21.2
5,N#CCCOC1(C#CCN2CCCC2)CCCCC1,19.6
6,CCCOc1ccc(-c2nc(=S)[nH][nH]2)cc1,20.1
7,COC(=O)C1=C(C(=O)OC)N2C=CC=CC2(C)C(C(=O)OC)=C1C(=O)OC (stereo not drawn),-5.49
8,S=c1[nH]cnc2scc(-c3ccc(Br)cc3)c12,0.154
9,CC1(C(=O)N2CCN(c3ccccc3)CC2)CC1(Cl)Cl (stereo not drawn),6.47
10,COc1ccc(OC)c(N2C(=O)NC(=O)C3(Cc4cc(C)ccc4N(C)C3)C2=O)c1 (stereo not drawn),-5.52
11,CCCN(CCC)C1=CC(=[N+]2CCCC2)CC(C)(C)C1.[I-],-72.4
12,O=C(Nc1cccc(C(=O)N2CCN(c3cccc(Cl)c3)CC2)c1)c1ccccc1,4.69
13,COc1ccc(CNc2nc3ccccc3n2CCN2CCCCC2)c(OC)c1,-84.4
14,CCn1cc(C(=O)N2CCCC(N3CCN(c4cccc(C(F)(F)F)c4)CC3)C2)cn1 (stereo not drawn),-29.2
15,Cc1cccc(C(=O)NCCC(=O)Nc2ccc(C#N)cc2)c1,-0.169
16,CCNCc1nc2cc(Cl)ccc2c(=O)[nH]1.Cl,4.64
17,CCCCCn1c(=O)c(C(=O)Nc2ccccc2N)c(O)c2ccccc21,21.4
18,CCCn1c(N)c(N(CCOC)C(=O)c2cccc(S(=O)(=O)N3CCCc4ccccc43)c2)c(=O)[nH]c1=O,3.29
19,O=C(NCCC1CCCCN1S(=O)(=O)c1cccs1)C(=O)Nc1ccccc1 (stereo not drawn),-10.1
20,COc1ccc(Br)cc1S(=O)(=O)N(CC(=O)N1CCOCC1)c1ccccc1,-47
21,CC1(C)CC(N2CCCC2)=CC(=[N+]2CCCCC2)C1.[I-],3.58

row,SMILES,"hERG current change (%, negative = inhibition) at 10uM [%]"
1,O=C(CCCn1c(=S)[nH]c2ccsc2c1=O)NCc1ccco1,18.8
2,Cn1c2ccccc2c(=O)c2cc(C#Cc3ccccn3)ccc21,-0.776
3,Cc1ccccc1Cn1cc(S(=O)(=O)c2ccc(C(C)C)cc2)c(=O)c2cc3c(cc21)OCO3,-20.2
4,O=C(NCCCl)C1Cc2c(ccc3ccccc23)O1 (stereo not drawn),7.97
5,CC1(C)CC2CC(C)(CN2C(=O)C23CCC(C)(C(=O)O2)C3(C)C)C1 (stereo not drawn),-8.69
6,O=C1NN(c2cccc(Br)c2)C(=O)/C1=C/c1ccc(-c2cc([N+](=O)[O-])ccc2O)o1,-9.65
7,CC(C)NC(=O)C1CCN(C2CCN(CC3CC=CCC3)CC2)CC1 (stereo not drawn),-15
8,Cc1cc(=O)n2nc(N3CCC(C(=O)NCc4cccnc4)CC3)sc2n1,7.16
9,O=C(NCCc1ccc(Cl)cc1)/C(=C/c1cccnc1)NC(=O)c1ccccc1,-70.9
10,CCOC(=O)c1cnn(-c2ccccc2)c1NC(=O)CSc1nnc(-c2cccs2)n1CC,-69.5
11,O=C(Cn1c(N2CCN(C/C=C/c3ccccc3)CC2)nc2ccccc21)c1ccccc1,-51.2
12,CSc1cccc(CN2CCC(CO)(Cc3cccc(C(F)(F)F)c3)CC2)c1,-64.4
13,Cc1cc(OCCN2CCCC2)ccc1[N+](=O)[O-].O=C(O)C(=O)O,-9.82
14,CCCOP(=O)(c1ccc(N(C)C)cc1)C(O)c1cc(OC)ccc1OC (stereo not drawn),0.331
15,CCCOC(=O)c1ccc(-[n+]2c(-c3ccccc3)cc(-c3ccccc3)cc2-c2ccccc2)cc1.[O-][Cl+3]([O-])([O-])[O-],-77.2
16,O=C(/C=C/c1ccccc1)OCc1cnc(Cl)s1,-6.4
17,Br.C=CCN1C(c2ccccc2)=CS/C1=C(\C#N)c1nnc2n1CCCCC2,-59.2
18,COc1ccc(NC(=O)NCCCN2CCN(c3ccccc3F)CC2)cc1,-63.6
19,NC(=O)c1cc(-c2csc(-c3cccnc3)n2)ccc1O,5.27
20,CCOC(=O)C1(Cc2cccc(F)c2)CCN(Cc2cn(CC)nc2C)CC1,-38
21,Cc1nn(Cc2ccccc2Cl)c(C)c1C(=O)N1CCN(c2ccccc2)CC1,-58.6
